Screening data from PubChem.
The sample as a whole holds a higher share of hits than the screen did.
Cruzain noTriton – qHTS Assay for Promiscuous and Specific Inhibitors of Cruzain (without detergent) | Cruzipain (Trypanosoma cruzi), P25779 | purified cruzain, Z-FR-AMC fluorescence, no detergent | Potency, µM, inactives show max response, negative = inhibition, hits mostly inhibitors | 2.3% of 200,000 active | AID 1476, 2009;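 note: plate controls were enzyme without inhibitor for no effect and buffer without enzyme for full effect; nearly all actives have a fitted effect of over 40% in size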
Target sequence (P25779 123-467 limits assumed): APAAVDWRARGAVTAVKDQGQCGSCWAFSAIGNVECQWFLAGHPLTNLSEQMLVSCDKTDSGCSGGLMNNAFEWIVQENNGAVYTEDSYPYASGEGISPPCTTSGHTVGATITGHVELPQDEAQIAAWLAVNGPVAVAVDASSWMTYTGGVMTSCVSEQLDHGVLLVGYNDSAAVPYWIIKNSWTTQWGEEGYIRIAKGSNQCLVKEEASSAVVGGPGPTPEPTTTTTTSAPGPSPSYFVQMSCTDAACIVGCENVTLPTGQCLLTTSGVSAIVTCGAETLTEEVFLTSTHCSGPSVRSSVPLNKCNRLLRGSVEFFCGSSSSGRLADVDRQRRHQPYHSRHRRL
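Purified cruzain at 1.5 nM, pre-incubated 15 min with compound at room temperature in 100 mM sodium acetate pH 5.5, 5 mM DTT, 0.00005% Triton X-100. Reaction started with 2 uM Z-FR-AMC; AMC fluorescence increase over 60 s gives rate.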
NS1 inh – qHTS Assay for Inhibitors of Influenza NS1 Protein Function. Potency, µM (top dose mostly 46.1 µM), without a hit: top-dose activity, positive = more growth. 0.4% of 270,000 active. AID 2326, 2010; calls by dose curve; note: actives are rising curves; nearly all actives have a fitted effect of over 50% in size
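Growth recovery, yeast-based: influenza A NS1 expressed in S. cerevisiae causes slow growth, and suppressors are detected by OD600. The parent strain without NS1 is used as positive control.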
Cruzain inh Det – qHTS Assay for Promiscuous and Specific Inhibitors of Cruzain (with detergent); Cruzipain (Trypanosoma cruzi), P25779; 0.43% of 200,000 active; AID 1478, 2009; purified cruzain, Z-FR-AMC fluorescence, 0.01% Triton; Potency, µM, for inactives: max response, negative = inhibition, usual class: inhibitors;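 note: plate controls were neutral wells for no effect and buffer without enzyme for full effect; nearly all actives have a fitted effect of over 40% in size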
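Sodium acetate buffer (100 mM, pH 5.5) containing 5 mM DTT and 0.01% Triton X-100 hosted 1.5 nM cruzain and test compound for 15 min at room temperature. Cleavage of 2 uM Z-FR-AMC was then tracked by fluorescence.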
The depositor's hits bear a star; ? = inconclusive; . = no result given. Unless noted, calls come from the whole dose curve; as a rule, active = well fitted curve in the direction sought with a large enough effect; inconclusive = small, poorly fitted or top-dose-only effect, or another doubt; inactive = no such curve, though single readings can be large; an effect the other way counts as inactive or inconclusive. Potency is the fitted concentration of half-maximal effect.

SMILES	Cruzain noTriton	NS1 inh	Cruzain inh Det
O=C(O)COc1ccccc1/C=C1\SC(=S)N(/N=C/c2ccccc2O)C1=O	?	0.3%	28.2µM*
CC1=C(C)CS(=O)N(S(=O)(=O)c2ccccc2)C1 (stereo not drawn)	-24.1%	23.0%	-25.6%
O=C(CCCN1C(=O)/C(=C\c2cccc(Br)c2)SC1=S)Nc1cccnc1	.	12.9%	.
Cc1nn2c(=O)cc(COC(=O)c3cccc(NC(=O)c4ccc(F)cc4)c3)nc2s1	-2.0%	.	0.6%
COc1ccc(-n2c(=O)c(CCc3ccccc3)nc3cnc(N4CCN(C)CC4)nc32)cc1	4.4%	.	-1.4%
CC1(C)O[C@H]2[C@@H](O1)[C@@H](C(=O)Nc1cc(F)ccc1F)O[C@@H]1OC(C)(C)O[C@@H]12	-1.2%	.	-3.8%
CCCCCc1ccc(-c2ccc(/C=C/C(N)=O)cc2)nc1	12.6µM*	-2.9%	-1.0%
CCC1=C2CC[C@H]3C(=O)N(c4ccccc4)C(=O)[C@H]3[C@H]2[C@@]2(C)C(=O)N(CC(=O)OC)C(=O)N2C1=O	0.2%	.	-0.4%
N#Cc1cccc(-c2nccc(-n3ccnc3)n2)c1	-1.2%	.	1.9%
COc1cccc(-n2c(SCc3ccc(F)cc3)nc3c([nH]c4ccccc43)c2=O)c1	10µM*	.	-1.0%
N=C1/C(=C\c2ccc(-c3cc(Cl)cc(Cl)c3)o2)C(=O)N=C2SC=C(c3ccccc3)N12	2.51µM*	4.7%	-3.7%
Fc1ccccc1	-0.6%	.	4.9%
Cc1cc(C)c2c(n1)sc1c(=O)n(-c3ccccc3C(F)(F)F)nnc12	8.9%	.	2.0%
Cc1ccc(Cl)cc1N1CCN(C(=O)c2ccc(NC(=O)c3nsc4ccccc34)cc2)CC1	7.94µM*	.	2.2%
O=C(O)CCc1nc(-c2ccccc2-n2cccc2)no1	-6.9%	?	7.1%
Cc1ccc(C(=O)N/N=C/c2cn(Cc3ccccc3)c3ccccc23)cn1	.	-1.8%	.
COC(=O)C1=C(C)N(CC2CC2)C(=O)N[C@H]1CCc1ccccc1	-13.8%	.	0.6%
CC(C)CC(C(=O)Nn1cnnc1)N1C(=O)c2ccccc2C1=O (stereo not drawn)	-1.9%	12.3%	-0.4%
COc1ccc2c(c1)c(=O)c(S(=O)(=O)c1ccccc1)cn2CC(=O)Nc1ccc2c(c1)OCO2	8.5%	.	-6.7%
CN(c1ccc(OCC(=O)Nc2nc(-c3ccccc3)cs2)cc1)S(=O)(=O)c1ccc(F)cc1	7.94µM*	19.4%	0.0%
C=CCN1C(=O)CSC1=Nc1ccc(C(=O)O)cc1	.	-11.4%	.
O=C(NCCNC(=O)c1ccccc1)c1ccccc1	.	-0.5%	.
CCCCn1c2ccc(F)cc2c2nnc(SCCN(CC)CC)nc21	20µM*	.	15.8µM*
Cc1cc(Cl)ccc1NS(=O)(=O)c1c(C(=O)N2CCCCCC2)c(C)n(C)c1C	?	.	-2.7%
Cc1ccc(-c2nnc(NCc3nc4ccccc4[nH]3)c3ccccc23)cc1S(=O)(=O)N1CCOCC1	?	?	-15.4%
SMILES	Cruzain noTriton	NS1 inh	Cruzain inh Det
Cc1cc(NC(=O)CSc2nc3cc(Cl)ccc3s2)no1	10µM*	-3.8%	1.4%
COc1cc(/C=N/NC(N)=S)ccc1OCc1ccc(C)cc1	1µM*	19.2%	2.24µM*
N#Cc1c(Sc2ncc(C(F)(F)F)cc2Cl)nsc1C/C=N\OCc1c(F)cccc1Cl	3.98µM*	14.0%	-5.9%
N=C1C(c2nc(-c3ccc(F)cc3)cs2)=C(O)CN1CCCN1CCOCC1	-0.3%	-2.2%	-6.1%
O=C(CC1S/C(=N/N=C/c2c[nH]c3ccccc23)NC1=O)Nc1ccccc1 (stereo not drawn)	?	18.1%	-6.2%
O=C(NCC1CCCO1)C(c1ccc(F)cc1)N(CC1CCCO1)C(=O)c1ccc(-c2ccccc2)[nH]1 (stereo not drawn)	.	-8.1%	.
CCCCN1CC(c2nc3ccccc3n2CCCCOc2cc(C)ccc2C)CC1=O (stereo not drawn)	-8.8%	.	2.7%
Cc1noc(C)c1-c1nccc(N2CCN(C)CC2)n1	-10.8%	.	2.9%
CNC(CC(=O)O)C(=O)O (stereo not drawn)	3.0%	.	5.7%
CC(NC(=O)COC(=O)c1cc(NS(=O)(=O)c2ccc(Cl)c([N+](=O)[O-])c2)ccc1O)C1CC2CCC1C2 (stereo not drawn)	6.31µM*	?	-10.0%
O=C(CSc1nc2c(oc3ccccc32)c(=O)[nH]1)Nc1cccc(Cl)c1	7.94µM*	.	0.7%
Cc1cc(C)c(C)c(S(=O)(=O)ON2C(=O)c3ccccc3C2=O)c1C	25.1µM*	-47.3%	20µM*
CCCCOc1ccc(-c2nc(/C=N/c3nccs3)c(O)o2)cc1	?	3.6%	0.5%
O=C(Cn1ncc2c3ccccc3n(Cc3cccc(Cl)c3)c2c1=O)NCCC1=CCCCC1	-2.5%	.	-5.0%
O=C(Nc1nc(-c2ccncc2)cs1)C1c2ccccc2Oc2ccccc21	?	-15.2%	-9.5%
O=C1C(C=NCc2ccncc2)=C(O)c2ccccc21	1.5%	-0.4%	-2.7%
CC(C)CCNC(=O)c1c[nH]c2ccc(S(=O)(=O)Nc3cccc(C(F)(F)F)c3)cc2c1=O	-4.1%	.	-9.8%
CN(C)c1ccc(N=O)cc1	31.6µM*	.	25.1µM*
N#Cc1cc(-c2ccccc2)nc(Oc2ccccc2)n1	-25.4%	-20.9%	15.8µM*
COCCNC(=O)c1ccc2c(c1)N(Cc1cc(C)ccc1C)C(=O)c1ccccc1S2=O (stereo not drawn)	?	.	-1.2%
Cc1cc(C)cc(-n2c(C)cc(/C=C3\C(=N)N4N=C(CC(C)C)SC4=NC3=O)c2C)c1	25.1µM*	2.5%	-7.3%
CCN(CC)c1ccc(/C=c2\sc3nnc(-c4ccccc4Cl)n3c2=O)cc1	12.6µM*	1.8%	1.2%
O=C(NCC(c1ccc2c(c1)OCO2)N1CCN(c2ccccc2)CC1)c1ccccc1 (stereo not drawn)	-14.3%	.	-1.9%
Cc1cccc(N2CCN(C(=O)c3cc4c(=O)n(C)c5ccccc5c4s3)CC2)c1C	-1.8%	.	-0.9%
CCn1c(CC(=O)Nc2ccc(C)c(Cl)c2)nnc1SCc1ccc(Cl)c(Cl)c1	12.6µM*	17.2%	5.1%
SMILES	Cruzain noTriton	NS1 inh	Cruzain inh Det
CC1CC(C)CN(c2ccc(-n3cnnn3)cc2[N+](=O)[O-])C1 (stereo not drawn)	3.1%	6.0%	-5.5%
Cc1nc(SCC(=O)Nc2c(C)n(C)n(-c3ccccc3)c2=O)nc(C)c1C	-7.1%	5.4%	9.0%
C=C(C)[C@@H]1CCC2(C(=O)O)CC[C@]3(C)[C@H](CC[C@@H]4[C@@]5(C)CCC(=O)C(C)(C)[C@@H]5CC[C@]43C)[C@@H]12 (stereo partly drawn)	5.01µM*	7.6%	2.2%
Cc1ccccc1NC(=O)N1CCCC1C(=O)NCc1cccs1 (stereo not drawn)	0.3%	2.2%	0.8%
Cc1ccc(C)c(NC(=O)CSc2nc(-c3ccccc3)c(C#N)c(=O)[nH]2)c1	2.3%	.	-3.3%
CCn1c(C(=O)NCc2cc(Br)ccc2OC)cc2oc3ccccc3c21	31.6µM*	.	-5.4%
